From paper PMC4336329 (PLoS ONE, 2015)
Out of some 310,000 compounds screened, about 2,200 (0.71%) showed an effect of 50% or more. The effect is printed as a negative number. The sample holds strong results, similar compounds and a random draw of the others, so the mix is not that of the screen.

molecular target: human ether-à-go-go-related gene (hERG) potassium channel (human, UniProt Q12809); test: primary screen, population patch clamp on CHO cells stably expressing hERG; higher = less effect of the substance
Sequence (Q12809 whole entry, looked up): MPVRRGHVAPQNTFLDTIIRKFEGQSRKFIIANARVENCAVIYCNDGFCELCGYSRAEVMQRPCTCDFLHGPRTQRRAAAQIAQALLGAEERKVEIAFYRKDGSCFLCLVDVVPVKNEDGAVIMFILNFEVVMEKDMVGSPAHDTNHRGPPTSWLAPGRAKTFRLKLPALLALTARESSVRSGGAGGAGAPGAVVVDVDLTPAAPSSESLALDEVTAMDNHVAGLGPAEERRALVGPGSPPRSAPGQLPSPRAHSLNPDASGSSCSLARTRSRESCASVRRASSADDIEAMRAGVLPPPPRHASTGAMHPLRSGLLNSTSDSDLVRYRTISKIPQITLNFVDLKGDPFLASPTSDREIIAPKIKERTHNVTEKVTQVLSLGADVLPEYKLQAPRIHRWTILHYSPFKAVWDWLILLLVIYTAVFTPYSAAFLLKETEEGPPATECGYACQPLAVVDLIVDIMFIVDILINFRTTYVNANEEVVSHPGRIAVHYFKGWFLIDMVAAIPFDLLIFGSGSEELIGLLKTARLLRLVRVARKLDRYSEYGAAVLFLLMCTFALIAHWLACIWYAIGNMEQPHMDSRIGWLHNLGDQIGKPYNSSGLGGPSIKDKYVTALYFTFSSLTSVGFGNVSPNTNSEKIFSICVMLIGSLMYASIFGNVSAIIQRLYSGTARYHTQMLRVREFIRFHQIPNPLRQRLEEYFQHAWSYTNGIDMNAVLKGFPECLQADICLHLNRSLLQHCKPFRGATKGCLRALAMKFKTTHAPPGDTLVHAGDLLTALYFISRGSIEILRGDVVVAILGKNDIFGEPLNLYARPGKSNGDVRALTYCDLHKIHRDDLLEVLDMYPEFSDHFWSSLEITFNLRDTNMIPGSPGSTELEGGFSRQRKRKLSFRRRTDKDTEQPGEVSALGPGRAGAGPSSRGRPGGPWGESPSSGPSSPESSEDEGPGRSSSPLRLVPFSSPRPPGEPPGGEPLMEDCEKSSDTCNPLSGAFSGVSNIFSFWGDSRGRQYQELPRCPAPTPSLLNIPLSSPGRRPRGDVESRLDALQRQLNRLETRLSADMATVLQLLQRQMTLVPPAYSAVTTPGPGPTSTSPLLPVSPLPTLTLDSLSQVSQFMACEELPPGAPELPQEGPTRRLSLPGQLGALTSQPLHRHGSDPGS

First: C/C(=N\NC(=O)c1cc(C)[nH]n1)c1ccc(-c2ccccc2)cc1
Second: CCOc1ccc(C(=O)C[n+]2ccc(C(=O)NCc3ccccc3)cc2)cc1.[Br-]
The “hERG current change (%, negative = inhibition) at 1uM” value of the first is higher: 13.7% for the first, 4.11% for the second.

Compared with O=C(CCN1C(=O)/C(=C/c2ccc(F)cc2)SC1=S)NNC(=O)c1cccnc1, O=C(C[n+]1cccc(CNC(=O)c2ccc(OC(F)F)cc2)c1)c1ccccc1.[Cl-] is higher in “hERG current change (%, negative = inhibition) at 1uM” value: 1.06% for the first, 2.3% for the second.

Going from COc1cc(/C=N\NC(=O)C(C)(C)O)ccc1OC/C=C/c1ccccc1 to COc1ccc(C(=O)C[n+]2cn(C(F)F)c3ccccc32)c(F)c1.[Br-], the “hERG current change (%, negative = inhibition) at 1uM” value falls from 13% to -0.738%.

Going from CC(C)c1ccccc1OS(N)(=O)=O to Cc1ccc([N+](=O)[O-])c(OCCN2CCC(Cc3ccccc3)CC2)c1.O=C(O)C(=O)O, the “hERG current change (%, negative = inhibition) at 1uM” value falls from 4.02% to -25.9%.

First: COc1ccccc1NC(=O)CSc1nnc(C2CCCCC2)n1-c1ccccc1
Second: O=[N+]([O-])c1cccc(CN2CCC(Cc3ccccc3)CC2)c1
The “hERG current change (%, negative = inhibition) at 1uM” value of the first is higher: 2.23% for the first, -45.6% for the second.

Compared with Cc1cc(OCC(=O)NCCCN2CCCC2=O)c2c(C)cc(=O)oc2c1, Cc1ccc([N+](=O)[O-])c(OCCCN2CCCCCC2)c1.O=C(O)C(=O)O is lower in “hERG current change (%, negative = inhibition) at 1uM” value: 19% for the first, -14.5% for the second.

First: O=C(C[n+]1cn(C(F)F)c2ccccc21)c1ccc(Br)cc1.[Br-]
Second: O=C(C[n+]1cn(C(F)F)c2ccccc21)c1ccc(OC(F)F)cc1.[Br-]
The “hERG current change (%, negative = inhibition) at 1uM” value of the first is higher: 3.52% for the first, -53.7% for the second.

Compared with O=C(C[n+]1ccc(C(=O)NCc2ccccc2)cc1)c1ccc(OC(F)F)cc1.[Br-], Cc1cc(OCCN2CCC(Cc3ccccc3)CC2)ccc1[N+](=O)[O-].O=C(O)C(=O)O is higher in “hERG current change (%, negative = inhibition) at 1uM” value: -81.2% for the first, -53.5% for the second.

Going from O=[N+]([O-])c1ccccc1/C=C/C=N/N1CCCCC1 to Cc1cc(OCCN2CCCCCC2)ccc1[N+](=O)[O-].O=C(O)C(=O)O, the “hERG current change (%, negative = inhibition) at 1uM” value falls from 13% to -12.8%.

Compared with CC(/C=C/c1ccc(N(C)C)cc1)=N\N=C(/N)SC1CC(=O)N(c2ccc(C(=O)O)cc2)C1=O (stereo not drawn), Cc1ccc([N+](=O)[O-])c(OCCCN2CCC(Cc3ccccc3)CC2)c1.O=C(O)C(=O)O is lower in “hERG current change (%, negative = inhibition) at 1uM” value: 3.7% for the first, -95.8% for the second.

Compared with COCCNC(=S)N/N=C/c1ccc([N+](=O)[O-])cc1, Cc1cc(OCCN2CCCC2)ccc1[N+](=O)[O-].O=C(O)C(=O)O is lower in “hERG current change (%, negative = inhibition) at 1uM” value: 12% for the first, 7.94% for the second.

Compared with Cc1cc(OCCN2CCOCC2)ccc1[N+](=O)[O-].O=C(O)C(=O)O, Cc1cc(OCCN2CC(C)OC(C)C2)ccc1[N+](=O)[O-].O=C(O)C(=O)O (stereo not drawn) is lower in “hERG current change (%, negative = inhibition) at 1uM” value: 10.6% for the first, -5.36% for the second.

Going from O=C(O)C(=O)O.O=[N+]([O-])c1cccc(OCCCN2CCC(Cc3ccccc3)CC2)c1 to O=C(O)C(=O)O.O=[N+]([O-])c1cccc(OCCN2CCC(Cc3ccccc3)CC2)c1, the “hERG current change (%, negative = inhibition) at 1uM” value rises from -82.9% to -23.6%.

Cc1cc(OCCCN2CCN(Cc3ccccc3)CC2)ccc1[N+](=O)[O-].O=C(O)C(=O)O was tested, and the “hERG current change (%, negative = inhibition) at 1uM” value was -52.5%.
